High-throughput results (PubChem)
KLF5 inhibitor: suppresses KLF5 promoter-driven expression; inhibition, % at 5 µM; 0.23% of 290,000 active; AID 1700; DLD-1 KLF5 promoter-luciferase reporter, luminescence;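 active = inhibition above a per-plate limit of that plate's mean compound inhibition plus 3 SD, cut at about 60% in these data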;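 note: 0% = DMSO wells and 100% = LY294002 at 200 µM; higher means less KLF5 promoter-driven luciferase light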
IEC-6 cytotox: kills IEC-6 intestinal cells in KLF5 counter-screen | IEC-6 cytotoxicity, luminescence viability | inhibition, % at 5 µM | 0.78% of 290,000 active | AID 1825;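 note: 0% = plate median of test compound wells and 100% = cytotoxic reference compound wells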
BaF3 tox: parental Ba/F3 viability inhibition as JAK2V617F counter-screen. CellTiter-Glo ATP luminescence. inhibition, % at 5.6 µM. 1.1% of 220,000 active;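 active = inhibition above a per-campaign cutoff, the mean inhibition of all tested compounds plus 3 SD, cut at about 27% in these data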;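 note: 0% = DMSO wells and 100% = JAK Inhibitor I control wells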
aSyn UTR inh: 5' untranslated region of α-synuclein, MLPCN primary screen; alpha-synuclein 5'UTR reporter, inhibitor activity; inhibition, % (tested at 7.5 µM); 0.82% of 300,000 active; AID 1813; in the data active = inhibition above about 60%; inconclusive = no clear call, values can overlap the other calls;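 note: H4 neuroglioblastoma cells stably carrying SNCA 5'UTR luciferase fusion; 0% = DMSO wells and 100% = positive control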
APP 5UTR inh: APP translation inhibition | SH-SY5Y APP 5'UTR-luciferase reporter, luminescence | inhibition, % at 2 µM | 0.82% of 190,000 active;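 active = inhibition above a set limit, derived from the sample mean plus 3 SD, cut at about 45% in these data; inconclusive = one replicate passes the limit while the other fails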
Ba/F3 V617F tox: reduce viability of Ba/F3 cells dependent on JAK2V617F. Ba/F3 EpoR-JAK2V617F viability, ATP luminescence. inhibition, % at 5.6 µM. 1.1% of 220,000 active. AID 1446;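 active = inhibition above the campaign mean plus 3 SD over all tested compounds, cut at about 24% in these data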;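 note: cytokine-independent growth of Ba/F3 cells driven by EpoR plus mutant JAK2; 0% = DMSO-treated cells and 100% = JAK inhibitor I control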
IEC-6 tox confirm: IEC-6 cytotoxicity, confirmation assay; inhibition, % at 5 µM; shares compounds with IEC-6 cytotox; 63% of 1,900 active; IEC-6 rat intestinal epithelial viability, luminescence; AID 1907;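 note: 0% = vehicle and 100% = reference cytotoxic drug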
Starred values were filed as active, the others as inactive; ? = inconclusive; . = no result shown. Sampled rows, rich in hits. Any-hit rate of the full collection: about 2.2%. Cut-off read from the data, not from the text of the source, unless noted: active = inhibition above about 22%; inactive = the rest.

SMILES | KLF5 inhibitor | IEC-6 cytotox | BaF3 tox | aSyn UTR inh | APP 5UTR inh | Ba/F3 V617F tox | IEC-6 tox confirm
C=CCc1cccc([C@@H]2[C@@H](C)CC[C@H]3C(=O)N4[C@@H](c5cc(OC)c(OC)c(OC)c5)c5[nH]c6ccccc6c5C[C@H]4C(=O)N23)c1 | 34.6 | 34.0* | -1.4 | 30.8 | -3.1 | -3.9 | 9.4
CC(=O)c1cccc(NS(=O)(=O)c2ccc(-c3cnc(C4CC4)o3)cc2)c1 | 21.8 | 37.5* | . | -5.4 | . | . | 37.6*
COc1ccccc1NC(=O)c1ccc(NC(=O)Cc2n[nH]c(=O)c3ccccc23)cc1 | -4.9 | 25.3* | -7.2 | 54.5 | . | 6.3 | 17.0
Cc1ccc(-c2cc(C(=O)N/N=C/c3c[nH]c4ccccc34)[nH]n2)cc1 | 14.5 | 42.8* | 58.3* | 77.5* | 76.4* | 57.4* | 51.7*
CCOC(=O)C1=C(C)NC(SC)=C(C#N)C1CC(C)C (stereo not given) | 51.7 | 70.4* | 80.6* | 13.2 | . | 85.0* | 55.9*
COC(=O)Cn1nnc(N2CCOCC2)n1 | -15.0 | -3.8 | 0.4 | 8.2 | . | -3.5 | .
CCc1ccc(C(=O)C(C)OC(=O)Cc2n[nH]c(=O)c3ccccc23)cc1 (stereo not given) | 16.4 | 24.8* | . | -44.0 | . | . | 9.4
Cc1ccc(C(=O)c2cc3c(cc2[N+](=O)[O-])OCCO3)cc1 | -15.7 | 3.6 | 5.6 | -6.2 | -15.1 | 4.0 | .
CC1=CC(C)(C)N(S(=O)(=O)c2ccc(C)cc2)c2cc(C)ccc21 | 59.7 | 92.3* | 84.5* | 52.2 | 95.9* | 81.9* | 60.7*
COc1ccc(C(=O)C(CCC(CNC(C)(C)C)C(=O)c2ccc(OC)cc2)CNC(C)(C)C)cc1 (stereo not given) | -3.3 | 70.9* | 100.8* | 65.5* | 96.8* | 101.5* | 59.5*
C(=C\c1nnc2c3ccccc3ncn12)/c1ccccc1 | 0.6 | 59.5* | 69.0* | 53.0 | 72.5* | 81.9* | 20.2
C(=C\c1ccccc1)/CSc1nnc(-c2ccncc2)n1Cc1ccco1 | -5.9 | 6.7 | 4.1 | 0.0 | -13.1 | 3.3 | .
Cc1ccc(Sc2cnccc2C#N)cc1 | -0.8 | 5.8 | . | -9.8 | . | . | .
COc1cc(/C=C/c2nc3ccccc3c(=O)[nH]2)cc(OC)c1OC | 32.1 | 60.6* | . | -83.8 | . | . | 70.7*
CN(CC(=O)Nc1ccc(Cl)c(C(F)(F)F)c1)C(=O)C1(c2ccccc2)CC1 | . | . | . | 7.5 | . | . | .
O=C(Nc1ccc(Cl)cc1)C1CCCN(c2cnccn2)C1 (stereo not given) | -19.6 | 6.2 | . | -14.8 | . | . | .
CCN(CC)c1ccc2cc(C(C)=O)c(=O)oc2c1 | -6.9 | 2.4 | 5.0 | -30.2 | -16.8 | -1.6 | .
COc1ccc(-c2cc(C(=O)N3CCCC3)c3ccccc3n2)cc1 | -45.5 | 6.7 | . | -49.3 | . | . | .
COc1ccccc1-c1c(C#N)c(N)nc2c1CCc1ccccc1-2 | 15.8 | 23.5* | 8.2 | -196.3 | -2.7 | 11.7 | 19.0
Oc1ccccc1/C=N/Nc1ccccc1 | -6.0 | 0.6 | 3.9 | -133.2 | -37.7 | 0.3 | .
CCN1CCN(c2nc(Nc3cccc(OC)c3)nc(N)c2[N+](=O)[O-])CC1 | 12.9 | 23.5* | . | -86.4 | . | . | 8.0
COc1ccc(NC(=O)N2CCN(c3cccc(C(F)(F)F)c3)CC2)cc1 | -26.8 | 23.5* | 8.4 | 12.2 | 23.0 | 2.5 | 3.3
CC(=O)Nc1nc(NC(=O)/C=C/c2ccccc2)n(-c2ccccc2)n1 | 27.0 | 24.1* | 10.4 | 78.9* | 11.4 | 5.3 | 16.7
COCCCN1C(=O)C2C(C(=O)Nc3cccc(Cl)c3)C3C=CC2(O3)C1C(=O)NC1CCCCC1 (stereo not given) | -20.5 | -2.1 | . | 7.2 | . | . | .
Cc1ccc2c(N)c(C)ccc2c1 | -35.1 | 6.3 | 5.2 | -37.8 | -17.5 | 5.5 | .
SMILES | KLF5 inhibitor | IEC-6 cytotox | BaF3 tox | aSyn UTR inh | APP 5UTR inh | Ba/F3 V617F tox | IEC-6 tox confirm
Cc1[nH]c2ccccc2c1/C=N/Nc1nc(Nc2ccccc2)nc(N2CCOCC2)n1 | -36.4 | 76.1* | 41.3* | 7.2 | 20.0 | 31.7* | 93.4*
O=c1cnc2ccccc2n1Cc1ccc(Br)cc1 | -36.5 | 9.6 | . | -65.0 | . | . | .
CN1/C(=C\C(=O)CSc2cccc[n+]2[O-])C(C)(C)c2ccccc21 | -20.9 | 103.9* | 23.3 | 13.4 | -8.9 | 8.3 | -6.7
Cc1cc(N2C(=O)C(O)=C(C(=O)c3ccco3)C2c2ccccc2F)no1 (stereo not given) | -10.6 | -1.1 | . | 4.3 | . | . | .
Cc1ccc2nc(C)c(CN3CCN(c4ccc([N+](=O)[O-])cc4Cl)CC3)n2c1 | -7.2 | 26.4* | . | 51.8 | . | . | 47.3*
CCOc1cc(/C=N/NC(N)=O)cc(Br)c1OCc1ccccc1 | . | . | . | 45.3 | . | . | .
O=C(c1ccc(S(=O)(=O)N2CCCC2)cc1)N(c1ccc(F)cc1)C1C=CS(=O)(=O)C1 (stereo not given) | 5.6 | -0.7 | . | 12.0 | . | . | .
COc1ccc(Cl)cc1NC(=O)CSc1nnc(CNC(=O)c2cccs2)o1 | -21.9 | -4.2 | . | 20.7 | . | . | .
O=[N+]([O-])c1cc(Br)c(Nc2ccccc2)c([N+](=O)[O-])c1 | 37.4 | 22.1* | . | 32.6 | . | . | 0.2
CCN1C(=O)CS/C1=N\S(=O)(=O)c1ccc(Cl)cc1 | -1.9 | -5.4 | 5.8 | 2.0 | -33.9 | 4.8 | .
CSc1nnc(NC(=O)c2nc(S(=O)(=O)Cc3ccccc3)ncc2Cl)s1 | 19.9 | 33.8* | . | -35.3 | . | . | 9.1
Cc1ccc[n+](Cc2ccc([N+](=O)[O-])cc2)c1 | -28.0 | 0.2 | 10.6 | 8.7 | -15.6 | 2.5 | .
Brc1ccccc1C1=Nn2c(nnc2-c2ccccc2)SC1 | -4.5 | 27.3* | 32.0* | ? | 2.5 | 36.9* | 21.5
O=C(O)CCn1c(-c2ccccn2)nc2ccccc21 | -44.9 | 1.5 | . | -8.2 | . | . | .
CC(=O)N1CCc2c(sc3c2c(=O)n(-c2ccccc2)c(=O)n3CC(=O)NCC2CCCO2)C1 (stereo not given) | -33.7 | -6.1 | . | 4.9 | . | . | .
CC(=O)C(C(c1ccccc1)c1c[nH]c2ccccc12)[N+](=O)[O-] (stereo not given) | 21.8 | 32.2* | . | -29.8 | . | . | 20.9
Cc1ccc(S(=O)(=O)Nc2ccccc2-c2ccccc2)cc1 | 54.0 | 54.8* | 70.9* | ? | 89.6* | 68.8* | 50.7*
COCCN(C(=S)Nc1c(C)cccc1C)C(C)c1cccs1 (stereo not given) | -21.3 | 4.9 | 5.7 | -0.6 | 0.5 | 1.1 | .
COc1cccc(N=Nc2ccc(O)c3ncccc23)c1 | 27.5 | 30.4* | . | 44.5 | . | . | 11.3
Clc1cccc(Cl)c1/C=C/c1ccn[nH]1 | -58.5 | 27.0* | . | -232.3 | . | . | 8.6
CC(C)c1nnc(NC(=O)c2nc(S(=O)(=O)Cc3ccccc3)ncc2Cl)s1 | 18.2 | 41.5* | . | -81.3 | . | . | -1.1
COc1cnc(-c2cccc(C(F)(F)F)c2)[nH]c1=O | -8.6 | -5.6 | 4.7 | 8.8 | -4.7 | -2.4 | .
CCN(CC)CCn1nc(C)nc1-c1ccccc1O | -24.0 | -1.9 | 3.9 | 16.0 | -6.7 | -1.3 | .
O=C(NCC1OCCc2ccccc21)c1cc(COc2c(F)cccc2F)on1 (stereo not given) | 36.2 | 82.4* | 103.0* | -7.5 | -4.0 | 98.3* | -10.1
Nc1nc2ncc(-c3ccsc3)c(N)n2n1 | -5.0 | -1.7 | -0.4 | 21.0 | -17.3 | -0.7 | .
CCOC(=O)C1(CCc2ccccc2)CCN(C(=O)c2ccoc2)CC1 | -11.5 | -2.1 | 3.2 | -25.4 | -1.4 | 5.5 | .
CCCC(=O)C1=C(O)C(C(=O)OC)C(C)(C)CC1=NCCc1ccccc1 (stereo not given) | -25.3 | -4.0 | . | 1.2 | . | . | .
COc1ccc(N=Nc2nc3ccc(Br)cc3n2C)cc1 | -27.9 | 18.6 | 9.8 | -112.9 | -37.7 | 6.1 | .
